# AMA1-RON2 inh – disrupts binding of P. falciparum AMA1 to RON2 | AlphaScreen AMA1-biotinylated RON2 peptide binding | Potency, µM (series often up to 58.2 µM), without a hit: at the top dose activity change, negative = inhibition, usual class: inhibitors | hit rate 0.2% among 360,000 | AID 720542; active = well fitted inhibition curve with a large enough effect; inconclusive = small, poorly fitted or top-dose-only effect; inactive = no such curve, though single readings can be large or run the other way;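 note: potency is the fitted concentration of half-maximal effect; 0% = vehicle wells and -100% = peptide control; nearly all actives have a fitted effect of over 45% in size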
#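 AMA1 (3D7) with his tag at 25 nM final met compounds first, then biotinylated RON2 peptide at 25 nM; detection used donor plus acceptor beads, 10 µg/mL apiece, read by AlphaScreen after 30 min at room temperature.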
# Shiga toxin inh – blocks Shiga toxin action in Vero cells | Vero cells, Shiga toxin protein synthesis inhibition reporter | inhibition, % at 38.7 µM | hit rate 9.2% among 290,000 | AID 2315; in the data active = inhibition mostly above about 28%, no sharp cut-off; inactive = mostly below about 43%; note: 0% is about no effect
# Lassa entry inh – Lassa virus entry inhibition; Lassa virus pseudotype entry inhibition, cell reporter; Potency, µM (top dose mostly 37.9 µM), for the others: at the highest dose activity change, negative = inhibition, hits mostly inhibitors; hit rate 1.2% among 300,000; calls by dose curve; tested in HEK293 cells; note: potency is the fitted concentration of half-maximal effect; % is set by controls: 0 for no effect and ±100 for the full control effect; nearly all actives have a fitted effect of over 50% in size
# MARV entry inh – blocks Marburg virus binding to or entry into cells | Potency, µM (series often up to 37.8 µM), for inactives: at the top dose activity change, negative = inhibition, most hits filed as inhibitors | Marburg virus pseudotyped entry inhibition, cell reporter | hit rate 1.8% among 300,000 | AID 540276; calls by dose curve; tested in HEK293 cells; note: potency is the fitted concentration of half-maximal effect; % is set by controls: 0 for no effect and ±100 for the full control effect
# CHX counter – counter-screen for Shiga toxin inhibitors: cycloheximide protein synthesis inhibition; hit rate 12% among 300,000; cell reporter, cycloheximide protein synthesis inhibition counterscreen; max response, %; in the data active = max response mostly above about 13%, no sharp cut-off; inactive = mostly below about 14%; note: read at 38.3 µM for the half of the compounds with a filed dose; 0% is about no effect
# Numbers without * were called inactive; ? = inconclusive; nt = no result given; + = active, no number; [ ] = another dose, or the depositor's remark. This excerpt belongs to a sample that is enriched for hits.
SMILES,AMA1-RON2 inh,Shiga toxin inh,Lassa entry inh,MARV entry inh,CHX counter
Cc1oc2c(c1C(=O)Nc1ccc(OC(F)(F)F)cc1)C1=NCCN1C=N2,nt,nt,10%[46.1 µM],nt,nt
Cc1ccc(-c2noc(C3CCCN(C(=O)c4cccc([N+](=O)[O-])c4)C3)n2)o1 (centres undefined),0%,85*,-29%[46.1 µM],12%[46.1 µM],39*
Nc1ccccc1O,-1%,nt,nt,nt,nt
COC(=O)c1ccc(C(=O)NN)cc1,46%,29,-3%,?,13
COc1ccc(N2CCN(c3ncccc3C#N)CC2)cc1,?,-1,?,?,11*
Cc1cc(/C=C2\SC(=S)NC2=O)cc(C)c1O,67%,37,nt,nt,15*
Cc1cc2c(c(=O)n1Cc1ccccc1)[C@H]1O[C@](CCCCN3C(=O)c4ccccc4C3=O)(Cc3c1ccc1ccccc31)O2,nt,nt,nt,-11%[14.2 µM],nt
COc1cccc(NC(=O)c2cc3ccccc3cc2OC)c1,-1%,108*,nt,nt,55*
Cc1ccc(C(=O)N[C@@H](C)CN2C3=NC[C@H](C)N3C[C@H]2Cc2ccc(O)cc2)cc1Br,nt,5,nt,nt,12
COc1cc(OC)c(C2N(c3ccc(Cl)cc3)C(=O)C3CCCN32)cc1OC (centres undefined),-6%,-10,nt,nt,-2
COc1ccc(NC(=O)NN(C(=O)c2ccccc2)C(C)(C)C)cc1,7%,-6,-2%,?,8
CC(C)c1ccc(NC(=O)C(c2ccccc2)N2CCN(C(=O)c3ccco3)CC2)cc1 (centres undefined),-20%,125*,15%,-22%[46.1 µM],55*
CCn1c(CCCOc2ccc(Cl)cc2Cl)n[nH]c1=S,96%,57*,1%[46.1 µM],10%[46.1 µM],21*
C=CCn1c(COc2ccc(OC)cc2)nc2ccccc21,11%,33,nt,nt,44*
CC1(c2ccc3ccccc3c2)NC(=O)N(CC(=O)N2CCN(c3ccccc3O)CC2)C1=O (centres undefined),5%,-24,?,5%,-3
O=C(O)c1ccccc1C(c1ccc(O)cc1)c1ccc(O)cc1,1%,3,6%,-23%[46.1 µM],-2
Cc1ccc2cc(CN(C(=O)c3cccc(Cl)c3)c3ccccc3)c(=O)[nH]c2c1,nt,nt,?,3%[46.1 µM],nt
COc1ccc(C(=O)C2CCCN(C(=O)c3n[nH]c4c3CCCC4)C2)cc1OC (centres undefined),-5%,30,-5%[46.1 µM],-22%[46.1 µM],16*
O=C(/C=C/c1ccccc1)NCc1ccc2c(c1)OCO2,-16%,34,-21%[46.1 µM],7%[46.1 µM],22*
CCCCCCCN1CCN=C1N(C)C,1%,nt,nt,nt,nt
CCOC(=O)Cn1c(=O)cc(C(F)(F)C(F)(F)F)c2c(C)nn(CC)c21,nt,nt,0%[46.1 µM],nt,nt
CN1CCOc2ccc(S(=O)(=O)N3CCN(S(=O)(=O)c4c(F)cccc4F)CC3)cc21,nt,-2,nt,nt,0
C/C(CC(=O)Nc1ccc2c(c1)OCCO2)=N\NC(=O)Cc1ccc(Cl)cc1,28%,129*,?,0%[46.1 µM],-2
Cc1ccccc1NC(=S)c1nc2ccccc2[nH]1,17%[11.6 µM],+,9%,?,42*
N/C(=N\OC(=O)c1ccc2c(c1)OCO2)c1ccc(Cl)cc1,2%,91*,-30%,-24%,62*
SMILES,AMA1-RON2 inh,Shiga toxin inh,Lassa entry inh,MARV entry inh,CHX counter
CCOc1ccc(-c2csc(NNC3=NCCCCC3)n2)cc1,1%,40,26%,?,16*
CCN1CCN(c2cc(C)c3cc(NC(=O)c4ccc(OC)c(OC)c4)ccc3n2)CC1,-5%,-17,-1%[46.1 µM],?,4
CCN(CC)c1ccc(NC(=O)COC(=O)CSc2ccc(Br)cc2C)cc1,10µM*,20,?,4%,7
Cc1cc(C)n2c(SC(C)C(=O)NC3(C#N)CCCCC3)nnc2n1 (centres undefined),-11%,nt,nt,nt,nt
O=C(Cc1ccccc1)c1ccc2c(c1)OCCO2,-2%,87*,-3%[46.1 µM],?,43*
COc1ccc(OC)c(S(=O)(=O)CC(O)CS(=O)(=O)c2ccccc2)c1 (centres undefined),-10%,-5,nt,nt,-1
CNC(=O)c1ccc(OCc2ccccc2)c(OC)c1,15%,19,11%,?,20*
COc1ccc(NC(=O)Nc2ccccc2F)cc1,6%,47,?,?,32*
O=C(COc1ccccc1)Nc1nc2c(s1)CCCC2,-21%,83*,?,6.3µM*,39*
Cc1ccc(NC(=O)Cn2cc(C(=O)C3CCCCC3)c3ccccc32)cc1,nt,nt,-4%[46.1 µM],-18%[46.1 µM],nt
CCc1ccc(C(=O)c2cn(CC(=O)Nc3ccc4c(c3)OCCO4)c3ccc(CC)cc3c2=O)cc1,nt,nt,10%[46.1 µM],25%[46.1 µM],nt
O=C(NC1CCCCC1)Oc1ccccc1,7%,51,-2%,17%,30*
CCc1cc2c(=O)oc(-c3ccccc3F)nc2s1,25%,nt,nt,nt,14*
C=CC[C@@H]1/C=C(\C)C[C@H](C)C[C@H](OC)[C@H]2O[C@@](O)(C(=O)C(=O)N3CCCC[C@H]3C(=O)O[C@H](/C(C)=C/[C@@H]3CC[C@@H](O)[C@H](OC)C3)[C@H](C)[C@@H](O)CC1=O)[C@H](C)C[C@@H]2OC,nt,-6,nt,nt,-3
CC1(C)Cc2nc3sc4c(N(CCO)CCO)ncnc4c3cc2CO1,12%,29,0%,4%,21*
COCCN(C(=O)COC(=O)CSc1ccccc1)c1c(N)n(Cc2ccccc2)c(=O)[nH]c1=O,-6%,nt,2%,2%[46.1 µM],nt
O=C(CSc1n[nH]c(=O)n1-c1cccnc1)N1CCOCC1,5%,4,1%,1%[46.1 µM],20*
COC(=O)Cn1cnc2c(cnn2-c2ccc(C)cc2)c1=O,-6%,69*,nt,nt,48*
COc1cccc(Nc2nnc(SCN3C(=O)c4ccccc4C3=O)s2)c1,-9%,3,?,3%,6
COc1ccc(S(=O)(=O)Nc2cccc3c2O[C@H](CN(C)CC2CCCCC2)[C@@H](C)CN([C@H](C)CO)C3=O)cc1,5%,nt,nt,nt,nt
S=C1SCN(Cc2ccccn2)CN1Cc1ccco1,-17%,-7,14%[14.3 µM],9.2µM*,2
COc1ccc(-c2csc(Nc3ccccc3)[n+]2CC(O)c2ccc([N+](=O)[O-])cc2)cc1 (centres undefined),?,32,nt,nt,18*
Cc1cccn2c(=O)cc(COc3ccc(NC(=O)COc4ccc(F)cc4)cc3)nc12,nt,nt,0%[46.1 µM],nt,nt
CCCCc1c(Cc2ccccc2)ncn1CCc1ccccc1OC,-6%,nt,nt,nt,nt
O=c1[nH]c2ccccc2nc1/C=C(\O)c1cccs1,-6%,109*,-28%,-25%[46.1 µM],42*
Cn1nnnc1SCc1nnc(-c2ccc(Cl)cc2)o1,14%,56*,8%,?,29*
Cc1cccc(CC(=O)NCC(=O)NCc2cc(=O)n(C)c(=O)n2C)c1,-3%,19,nt,nt,-1
CCOC(=O)c1sc(NC(=O)CSc2nc3cccnc3n2C)nc1C,4%,-22,0%[46.1 µM],13%[46.1 µM],-1
CN(C)C(=O)N1CCc2ccc([N+](=O)[O-])cc21,1%,nt,nt,nt,nt
CCOC(=O)C1=C(C)NC(C)=C(C(=O)OCCNC(=O)c2cccnc2)C1c1cccc([N+](=O)[O-])c1 (centres undefined),-3%,16,-24%,?,3

# Source: PubChem
